# Test results published in the OligoGym collection.
# Target: XKR5
# Test: pooled miR-30 sensor sort-seq; sequence = guide strand
# Conditions: shRNA
# Note: reference of the scale not given here.
row,Sequence,sensor-assay potency score (higher = more potent)
1,TAAGTTATTCTACTATTCCTTT,-0.571
2,TTGTAGAACAGAACCAGACTCA,0.203
3,TAGCAGACAATTTTGACTGGAA,0.477
4,TGATCTTAGACACATTTCCTGT,-0.718
5,TAGTGTCTCACATTGAATGGAA,-0.0169
6,TTAGTTATTACAAGCACACAGG,-0.438

# Target: XKRX
# Test: as above
# Conditions: shRNA
row,Sequence,sensor-assay potency score (higher = more potent)
1,TAAGTTTCACTATTCTTTCGAT,0.293
2,TTCTCTACCAACCTCACACTAT,-0.943
3,TAGTCTACTACATTATGGGTGA,-0.472
4,AATACCATTAGCACAACTCTAC,-0.637
5,TAAACTCTGTCCATTGTCGAGG,-0.536
6,TAACAGAGAGCTAATCTGCTTG,0.29
7,TTATCTTTGGCTAGATCTCTGT,-0.472
8,TAGTCATCGTACTTGATCTGGA,0.135
9,TCTATTAGCATCTTCTTTCGGG,0.547
10,TTCAGTAACACTTTCACTCCAA,0.565
11,TAGCACAACTCTACCCAGGGGA,0.12
12,TAAATGGAAAAGTAAATCGGGG,-0.48

# Target: YAP1
# Test: as above
# Conditions: shRNA
row,Sequence,sensor-assay potency score (higher = more potent)
1,TTAAGGAAAGGATCTGAGCTAT,-0.559
2,TGTTGAACAAACTAAATGCTGT,0.164
3,TGCTGTGACATGAAGCATCTGA,0.636
4,TTGGTTGATAGTATCACCTGTA,0.588
5,TGTTGTTGTCTGATCGATGTGA,0.751
6,TTAGCCTGAAAACTGCAACTGG,-0.22
7,TAAAGTATCTTGCTGGACGTTT,-0.0595
8,TACATTAACAGCAGCAATGGAC,-0.672
9,TTGAACAAACTAAATGCTGTGA,0.444
10,TTTGGTTGATAGTATCACCTGT,0.841
11,TTAAGAAGTATCTCTGACCAGA,0.035
12,ATCTTTTTCTGTATTAGCCTGA,0.428

# Target: YARS
# Test: as above
# Conditions: shRNA
row,Sequence,sensor-assay potency score (higher = more potent)
1,ATCTTCTCTACATACAGGCTGT,-0.695
2,TTGAATAGCCAAGTGCAGGGAG,0.352
3,TAGTGTGTACTCTTTGCTGAGC,-0.796
4,TCTAGTGTGTACTCTTTGCTGA,0.0358
5,TTTTGCTGCCTGTTAATCCTGG,-0.733
6,TACACATCTAGTGTGTACTCTT,-0.195
7,TTCTCGAAGACTTTCTTCTTGG,-0.635
8,TATAGAAGCACACAGAAGCATG,-1.29
9,TTTTAAATACTCTTCATCCAAA,-1.12
10,TTCTCATAGTAACTGACTCGGA,-0.794
